# CCHF vOTU inh-1: blocks the CCHF virus ovarian tumor domain protease. actives 0.55% (n = 370,000). CCHFV vOTU protease, Pep-AMC fluorescence. inhibition, % at 11.5 µM; also: 0% = vehicle wells with enzyme and 100% = no enzyme wells
# PfHsp40 yeast: restores yeast growth despite PfHsp40 toxicity | S. cerevisiae expressing PfHsp40, growth rescue, ATP luminescence | growth rescue, % at 12.5 µM | actives 0.68% (n = 340,000) | AID 504582; in the data active = growth rescue above about 28%, passing the limit was not always enough; inconclusive = no clear call, values can overlap the other calls;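 also: yeast W303a lacking pdr1 and pdr3 grown in galactose medium; growth measured after three days at 30 °C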
# Mtb hypoxia rep: inhibitors of hypoxia-regulated fluorescent reporter in Mycobacterium tuberculosis. actives 0.1% (n = 300,000). fluorescence inhibition, % (concentration not given with the values). AID 1159583. M. tuberculosis hypoxia-regulated fluorescent reporter, fluorescence; in the data active = fluorescence inhibition mostly above about 23%, no sharp cut-off; inactive = mostly below about 17%
# ugtP null kill: compounds lethal to S. aureus RN4220 ugtP deletion mutant | OD600 growth, 16 h | growth inhibition, % (concentration not given with the values) | actives 0.54% (n = 330,000); in the data active = growth inhibition above about 68%;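 also: plate controls were untreated wells for no effect and antibiotic for full effect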
# BH1578 lux ind: quorum light induction in luxS cqsA deficient V. cholerae; V. cholerae BH1578 lux reporter, luminescence, 6 h; actives 0.16% (n = 350,000); AID 588436; activation, % at 18.7 µM; in the data active = activation mostly above about 9.7%, no sharp cut-off; inconclusive = no clear call, values can overlap the other calls; inactive = mostly below about 3.7%
# Sa RN4220 lethal: kills Staphylococcus aureus RN4220. S. aureus RN4220 growth, OD600, 16 h. inhibition, % (test concentration not listed). actives 0.33% (n = 330,000); in the data active = inhibition above about 85%;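 also: plate controls were untreated cells for no effect and reference antibiotic for full effect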
# CCHF vOTU inh-2: confirmation of CCHF virus vOTU protease inhibitors. shares compounds with CCHF vOTU inh-1. Recombinant CCHFV vOTU, Pep-AMC fluorescence. inhibition, % at 11.5 µM. actives 17% (n = 1,900)
# An asterisk follows results filed as active; i = inactive; ? = inconclusive; · = no result shown. Compounds with a hit are over-represented: about 1.7% of the library has one in this group of screens. Rule as the data show it, unless noted: active = inhibition above about 30%; inactive = the rest.
SMILES,CCHF vOTU inh-1,PfHsp40 yeast,Mtb hypoxia rep,ugtP null kill,BH1578 lux ind,Sa RN4220 lethal,CCHF vOTU inh-2
N/C(=N\OC(=O)CCCOc1ccc(Cl)cc1Cl)c1ccccn1,5,2,15,3,i,1,·
CCCCOc1ccc(CN2CCCCC2)cc1,-10,-2,-5,4,i,6,·
C=CC[C@@H](CC(=O)N(CCO)Cc1ccccc1)C(=O)N[C@H](COC(=O)[C@@H](CC=C)Cc1ccc(F)cc1)Cc1c[nH]c2ccccc12,14,1,·,·,-7,·,·
COc1ccc2c(c1)OCC1C2N2C(=O)c3cc(Cl)ccc3NC(=O)[C@@]2(C)C1c1ccccc1 (stereo not given in full),·,·,-9,-25,·,1,·
COc1ccc2ccc3c(c2c1)N=C[C@]1(O3)N(C)c2ccccc2C1(C)C,46*,1,4,0,0,-5,-3
CC(C)CC(CSc1ccccc1)N1CCN(CCc2ccccc2)CCC1=O (stereo not given),·,·,6,4,·,3,·
NC(=O)c1ccc(NC(=O)COC(=O)c2ccccc2SCC(=O)N2CCCC2)cc1,33*,·,·,·,i,·,-6
COc1cc(/C=N/n2c(C3CCCCC3)n[nH]c2=S)ccc1O,31*,0,·,·,i,·,-16
O=[N+]([O-])c1ccc(C=NNC(=S)Nc2ccccc2)o1,·,·,7,-1,·,17,·
CN(C)S(=O)(=O)c1ccc(C(=O)NCC(=O)NN=Cc2cccs2)cc1,·,·,-3,3,·,7,·
COc1ccccc1N(CC(=O)NN=Cc1ccc(OCC(=O)NCc2ccco2)cc1)S(=O)(=O)c1ccc(C)cc1,·,·,·,-17,·,-8,·
O=c1[nH]c(CN2CCOCC2)nc2ccccc12,10,0,2,5,0,3,·
O=C1C(=O)c2ccccc2C([O-])=C1[n+]1ccccc1,4,-1,15,3,0,20,·
CC(O)CCC(C)O[C@@]1(c2ccccc2)OC2CC(O)C(C)OC2O1 (stereo not given in full),·,·,18,1,·,6,·
C=C(C)C1CC=C(C)C(=NNC(=O)C2CC2c2ccccc2)C1 (stereo not given),·,·,2,22,·,-1,·
O=C1NC(=S)S/C1=C\c1ccc2ccccc2c1,-6,-1,·,·,i,·,·
O=C(COC(=O)c1ccccc1SCC(=O)N1CCCC1)Nc1ccc(OC(F)F)cc1,-3,-1,2,2,i,3,·
CCN1CCN(C2=C(NS(=O)(=O)c3ccccc3)C(=O)c3ccccc3C2=O)CC1,46*,0,-8,11,0,16,15
COc1ccc(C2C(C(=O)N3CCCC3)c3cc(OC)c(OC)cc3C(=O)N2C)cc1OC (stereo not given),31*,0,8,1,0,1,-23
CNC(=O)CCCCCNS(=O)(=O)c1ccc(C)cc1,31*,-1,9,1,i,-4,-8
CCOC(=O)C(C(=O)OCC)c1cc(Br)c2noc3c2c1C(=O)c1ccccc1-3,35*,-1,-5,-7,i,18,11
CCCCCCCCN1C(=O)[C@H](CC(=O)NCc2ccc(OC)c(OC)c2)C[C@@]2(C(=O)OC)CC(C)(C)CC=C12,37*,·,·,·,·,·,3
CC(=O)N1c2ccccc2N=C(c2ccc(C(F)(F)F)cc2)C1C(=O)NC(C)C (stereo not given),30*,·,·,·,·,·,-14
CCOc1cc(N2CCOCC2)c(OCC)cc1NC(C)C(=O)N1CCN(CC)CC1 (stereo not given),31*,0,-5,2,-1,7,2
C[C@@H](NC(=O)c1nc[nH]c1C(=O)N[C@@H](CCCCNC(=O)OC(C)(C)C)C(=O)OC(C)(C)C)c1ccccc1,35*,1,·,·,-1,·,5
SMILES,CCHF vOTU inh-1,PfHsp40 yeast,Mtb hypoxia rep,ugtP null kill,BH1578 lux ind,Sa RN4220 lethal,CCHF vOTU inh-2
Nc1scc2c(C(=O)N/N=C/c3ccc(Cl)cc3)nn(-c3ccccc3)c(=O)c12,36*,0,·,·,i,·,64*
CCOC(=O)C(=CC=C1Sc2cc(OCC)c(OCC)cc2N1CC)C(C)=O,·,·,-157,-1,·,0,·
CCOc1ccc(/C=C2\SC(=S)N(NS(=O)(=O)c3ccccc3)C2=O)cc1OC,41*,60*,6,32,-1,61,10
CC(C)(C)OC(=O)NN=Cc1ccc([N+](=O)[O-])s1,·,·,4,15,·,4,·
Cc1noc(C)c1S(=O)(=O)N(C)CC1Oc2ccc(NC(=O)Cc3ccccc3)cc2C(=O)N(C(C)CO)CC1C (stereo not given),·,·,3,2,·,2,·
Cc1ccc(S(=O)(=O)/N=C(/Nc2nc(C)cs2)c2ccccc2)cc1,38*,-1,14,15,i,0,-9
Fc1ccc(Nc2cncc(-c3ccsc3)c2)cc1Cl,94*,·,·,·,-1,·,14
O=C(c1cccc2c1-c1ccccc1/C2=N/O)N1CCCCC1,2,2,·,·,3,·,·
CCOCCOc1cc(NCc2ccccc2)c2ncn(C(C)C)c2c1,30*,4,5,2,i,4,4
Cc1ccc(-n2c(-c3cnccn3)n[nH]c2=S)cc1,30*,0,1,8,i,5,-10
CC(=NNC(=O)c1c(Br)c(C)nn1C)c1ccc(NC(=O)C(C)Oc2ccc(Cl)cc2C)cc1 (stereo not given),·,·,·,35,·,38,·
CCOC(=O)COc1ccc(S(=O)(=O)N2CCN(c3ccc(OC)cc3)CC2)cc1,30*,0,5,9,0,4,-4
Nc1cccc2cc(S(=O)(=O)O)ccc12,32*,1,23,5,6,3,37*
Cc1[nH][nH]c(=O)c1C(c1c(C)[nH][nH]c1=O)c1cn(C)c2ccccc12,44*,-1,2,7,0,3,-32
O=C(CCc1ccc(S(=O)(=O)N2CCOCC2)cc1)Nc1ccc(F)c(F)c1F,35*,0,3,7,i,4,-15
CCOc1ccccc1N1CCN(CC=Cc2ccc(N(C)C)cc2)CC1,·,·,-2,-2,·,-1,·
O=C(CO)NN=Cc1ccccc1F,·,·,5,0,·,6,·
COC(=O)[C@@]12C[C@@H](CC(=O)NCc3cccc(C(F)(F)F)c3)C(=O)N(Cc3cccc4ccccc34)C1=CCC(C)(C)C2,31*,·,·,·,·,·,1
O=C1C(Cl)=C(NCCN2CCOCC2)C(=O)c2ccccc21,43*,-1,1,6,0,18,62*
CC(C)(C=O)C1=CC(=O)c2ccccc2C1=O,79*,11,5,7,0,34,-27
O=c1[nH]c(Nc2ccccc2Cl)cc2ccccc12,94*,-1,-2,0,-1,-1,-71
CCCCCCn1c(=O)n2n(c1=O)[C@@H]1CN(S(=O)(=O)c3ccc(C)cc3)C[C@]1(O)[C@@H](OC(=O)Nc1cccs1)C2,34*,·,·,·,1,·,-6
CC(C)NC(=O)N(C)C[C@@H]1OCCCC[C@@H](C)Oc2ccc(NC(=O)Nc3ccc(F)cc3)cc2C(=O)N([C@H](C)CO)C[C@@H]1C,32*,·,·,·,·,·,-3
CCCC1CCCO[C@@](C(=O)NCc2ccc(S(C)(=O)=O)cc2)(C(F)(F)F)C1 (stereo not given in full),·,·,3,-3,·,3,·
CN(C)c1ccc(C=c2c3ccccc3n3c2cc(-c2ccccc2)[n+]3C)cc1,48*,7,·,·,-1,·,1
Cc1cc(F)cc(-c2cc(C(=O)NCc3ccccc3)[nH]n2)c1,6,·,·,·,i,·,·
COc1ccc(-c2nn(-c3ccccc3)cc2C=NN=C(N)N)cc1OC,·,·,6,-22,·,-8,·
COC(=O)C1=C(C(=O)OC)C2N(C)c3ccccc3[C@@]23CC(C(=O)OC)N(C(=O)c2cc(C)oc2C)C3=N1 (stereo not given in full),·,·,7,5,·,5,·
O=C(C=C(O)c1ccccc1)C(=O)NNC(=O)c1ccccc1,·,·,3,-4,·,2,·

# Screens (PubChem BioAssay)
